# Results published in publication PMC7862700, “An all-to-all approach to the identification of sequence-specific readers for epigenetic DNA modifications on cytosine”.
# Molecular target: T1, ELF5 (Homo sapiens, UniProt Q9UKW6-2 1-255)
# T1 sequence: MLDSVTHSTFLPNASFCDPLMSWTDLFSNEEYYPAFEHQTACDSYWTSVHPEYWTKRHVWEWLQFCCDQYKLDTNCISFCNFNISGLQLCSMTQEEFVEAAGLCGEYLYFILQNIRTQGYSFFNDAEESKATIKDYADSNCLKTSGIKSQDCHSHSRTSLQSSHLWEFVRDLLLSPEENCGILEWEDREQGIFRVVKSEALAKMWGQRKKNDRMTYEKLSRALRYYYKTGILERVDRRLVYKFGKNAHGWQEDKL
# Test: DAPPL (digital affinity profiling via proximity ligation, sequencing); 10 mM Tris-HCl pH 7.5, 50 mM NaCl, 1 mM DTT, 4% glycerol, room temperature, 30 min; GST-TFs on glutathione beads, 16-mer random dsDNA library, 0.1% formaldehyde crosslink after washing; high values mean tight binding
# Settings: protein: recombinant; tags: N-terminal GST; dsDNA, one strand shown
# Outline: (§1)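 Yeast served to express human transcription factors as GST fusions, which were then captured on glutathione beads and labelled with DNA barcodes. Pooled with a tag-only sample, they were incubated with 200 nmole of a 16-mer random double-stranded DNA library for 30 min at room temperature in Tris/NaCl/DTT/glycerol buffer, washed, crosslinked with 0.1% formaldehyde, ligated by proximity, amplified by PCR and sequenced. Dividing each hexamer's read frequency for a factor by its frequency for the tag-only sample gives the binding signal.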
row,Sequence,binding signal
1,TCTTCG,"1.4 fold enrichment (6-mer frequency, TF over GST control)"
2,GCTTTG,"1.13 fold enrichment (6-mer frequency, TF over GST control)"
3,TCTCTG,"1.42 fold enrichment (6-mer frequency, TF over GST control)"
4,TAAAAG,"1.16 fold enrichment (6-mer frequency, TF over GST control)"
5,CCTTAA,"1.44 fold enrichment (6-mer frequency, TF over GST control)"
6,CTTTTT,"1.31 fold enrichment (6-mer frequency, TF over GST control)"
7,CTTCAA,"1.32 fold enrichment (6-mer frequency, TF over GST control)"
8,ACTAAA,"1.28 fold enrichment (6-mer frequency, TF over GST control)"
9,ATATCC,"3.58 fold enrichment (6-mer frequency, TF over GST control)"
10,AATCTC,"1.29 fold enrichment (6-mer frequency, TF over GST control)"
11,TACCCG,"1.5 fold enrichment (6-mer frequency, TF over GST control)"
12,CCTGTT,"2.1 fold enrichment (6-mer frequency, TF over GST control)"
13,TTTTCC,"2.37 fold enrichment (6-mer frequency, TF over GST control)"
14,AAAACT,"1.27 fold enrichment (6-mer frequency, TF over GST control)"
15,TAATAC,"1.09 fold enrichment (6-mer frequency, TF over GST control)"
16,GACTTC,"2.99 fold enrichment (6-mer frequency, TF over GST control)"
17,ATGGCA,"1.26 fold enrichment (6-mer frequency, TF over GST control)"
18,TCCGAC,"1.61 fold enrichment (6-mer frequency, TF over GST control)"
19,TTACAG,"1.16 fold enrichment (6-mer frequency, TF over GST control)"
20,AATTTC,"2.31 fold enrichment (6-mer frequency, TF over GST control)"

row,Sequence,binding signal
1,ACCAAT,"1.23 fold enrichment (6-mer frequency, TF over GST control)"
2,TAACAC,"1.2 fold enrichment (6-mer frequency, TF over GST control)"
3,TTAGGG,"1.11 fold enrichment (6-mer frequency, TF over GST control)"
4,CTACAC,"1.36 fold enrichment (6-mer frequency, TF over GST control)"
5,CTAGCT,"1.27 fold enrichment (6-mer frequency, TF over GST control)"
6,ATCCAT,"1.09 fold enrichment (6-mer frequency, TF over GST control)"
7,TAGTAC,"1.17 fold enrichment (6-mer frequency, TF over GST control)"
8,TTTGAA,"1.1 fold enrichment (6-mer frequency, TF over GST control)"
9,AACCTA,"1.07 fold enrichment (6-mer frequency, TF over GST control)"
10,GATGTT,"1.32 fold enrichment (6-mer frequency, TF over GST control)"
11,CCTTAG,"1.29 fold enrichment (6-mer frequency, TF over GST control)"
12,CGCGCT,"1.11 fold enrichment (6-mer frequency, TF over GST control)"
13,CATCTA,"1.17 fold enrichment (6-mer frequency, TF over GST control)"
14,TCTATT,"1.18 fold enrichment (6-mer frequency, TF over GST control)"
15,CTATTT,"1.72 fold enrichment (6-mer frequency, TF over GST control)"
16,TTCAGG,"1.15 fold enrichment (6-mer frequency, TF over GST control)"
17,GCTATA,"1.15 fold enrichment (6-mer frequency, TF over GST control)"
18,CTCATT,"1.5 fold enrichment (6-mer frequency, TF over GST control)"
19,CAATTT,"1.29 fold enrichment (6-mer frequency, TF over GST control)"

# Molecular target: T2, ETV3 (Homo sapiens, UniProt P41162-2 1-143)
# T2 sequence: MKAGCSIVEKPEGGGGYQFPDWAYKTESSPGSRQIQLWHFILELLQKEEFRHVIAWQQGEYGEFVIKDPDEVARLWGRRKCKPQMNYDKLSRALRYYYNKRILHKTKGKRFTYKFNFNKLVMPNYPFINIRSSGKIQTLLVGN
# Test: as above
# Settings: protein: recombinant; tags: N-terminal GST; dsDNA, one strand shown
# Outline: as §1
row,Sequence,binding signal
1,TCTTCG,"1.49 fold enrichment (6-mer frequency, TF over GST control)"
2,GCTTTG,"1.15 fold enrichment (6-mer frequency, TF over GST control)"
3,TCTCTG,"1.48 fold enrichment (6-mer frequency, TF over GST control)"
4,TAAAAG,"1.12 fold enrichment (6-mer frequency, TF over GST control)"
5,CCTTAA,"1.35 fold enrichment (6-mer frequency, TF over GST control)"
6,CTTTTT,"1.24 fold enrichment (6-mer frequency, TF over GST control)"
7,CTTCAA,"1.29 fold enrichment (6-mer frequency, TF over GST control)"
8,ACTAAA,"1.21 fold enrichment (6-mer frequency, TF over GST control)"
9,ATATCC,"2.89 fold enrichment (6-mer frequency, TF over GST control)"
10,AATCTC,"1.2 fold enrichment (6-mer frequency, TF over GST control)"
11,TACCCG,"1.47 fold enrichment (6-mer frequency, TF over GST control)"
12,CCTGTT,"1.9 fold enrichment (6-mer frequency, TF over GST control)"
13,TTTTCC,"1.82 fold enrichment (6-mer frequency, TF over GST control)"
14,AAAACT,"1.21 fold enrichment (6-mer frequency, TF over GST control)"
15,TAATAC,"1.03 fold enrichment (6-mer frequency, TF over GST control)"
16,GACTTC,"2.6 fold enrichment (6-mer frequency, TF over GST control)"
17,ATGGCA,"1.3 fold enrichment (6-mer frequency, TF over GST control)"
18,TCCGAC,"1.43 fold enrichment (6-mer frequency, TF over GST control)"
19,TTACAG,"1.16 fold enrichment (6-mer frequency, TF over GST control)"
20,AATTTC,"1.78 fold enrichment (6-mer frequency, TF over GST control)"

row,Sequence,binding signal
1,ACCAAT,"1.29 fold enrichment (6-mer frequency, TF over GST control)"
2,TAACAC,"1.22 fold enrichment (6-mer frequency, TF over GST control)"
3,TTAGGG,"1.11 fold enrichment (6-mer frequency, TF over GST control)"
4,CTACAC,"1.39 fold enrichment (6-mer frequency, TF over GST control)"
5,CTAGCT,"1.24 fold enrichment (6-mer frequency, TF over GST control)"
6,ATCCAT,"1.19 fold enrichment (6-mer frequency, TF over GST control)"
7,TAGTAC,"1.27 fold enrichment (6-mer frequency, TF over GST control)"
8,TTTGAA,"1.22 fold enrichment (6-mer frequency, TF over GST control)"
9,AACCTA,"1.07 fold enrichment (6-mer frequency, TF over GST control)"
10,GATGTT,"1.34 fold enrichment (6-mer frequency, TF over GST control)"
11,CCTTAG,"1.27 fold enrichment (6-mer frequency, TF over GST control)"
12,CGCGCT,"1.17 fold enrichment (6-mer frequency, TF over GST control)"
13,CATCTA,"1.05 fold enrichment (6-mer frequency, TF over GST control)"
14,TCTATT,"1.25 fold enrichment (6-mer frequency, TF over GST control)"
15,CTATTT,"1.63 fold enrichment (6-mer frequency, TF over GST control)"
16,TTCAGG,"1.1 fold enrichment (6-mer frequency, TF over GST control)"
17,GCTATA,"1.18 fold enrichment (6-mer frequency, TF over GST control)"
18,CTCATT,"1.39 fold enrichment (6-mer frequency, TF over GST control)"
19,CAATTT,"1.43 fold enrichment (6-mer frequency, TF over GST control)"

# Molecular target: ETV6 (Homo sapiens, UniProt P41212 1-452)
# Sequence (P41212 whole entry): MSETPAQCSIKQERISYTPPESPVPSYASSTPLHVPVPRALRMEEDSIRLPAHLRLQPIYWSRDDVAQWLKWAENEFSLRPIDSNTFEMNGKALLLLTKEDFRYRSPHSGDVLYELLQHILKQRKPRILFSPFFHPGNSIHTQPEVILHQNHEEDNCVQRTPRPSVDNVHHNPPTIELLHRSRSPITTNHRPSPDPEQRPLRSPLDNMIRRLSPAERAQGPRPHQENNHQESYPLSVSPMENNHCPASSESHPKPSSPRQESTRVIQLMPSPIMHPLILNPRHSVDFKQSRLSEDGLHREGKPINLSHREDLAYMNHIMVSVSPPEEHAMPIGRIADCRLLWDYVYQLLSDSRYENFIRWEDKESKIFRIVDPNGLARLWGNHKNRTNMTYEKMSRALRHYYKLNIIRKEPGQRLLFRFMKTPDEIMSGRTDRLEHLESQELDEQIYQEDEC
# Test: as above
# Settings: protein: recombinant; tags: N-terminal GST; dsDNA, one strand shown
# Outline: as §1
row,Sequence,binding signal
1,TCTTCG,"1.36 fold enrichment (6-mer frequency, TF over GST control)"
2,GCTTTG,"1.24 fold enrichment (6-mer frequency, TF over GST control)"
3,TCTCTG,"1.52 fold enrichment (6-mer frequency, TF over GST control)"
4,TAAAAG,"1.23 fold enrichment (6-mer frequency, TF over GST control)"
5,CCTTAA,"1.26 fold enrichment (6-mer frequency, TF over GST control)"
6,CTTTTT,"1.3 fold enrichment (6-mer frequency, TF over GST control)"
7,CTTCAA,"1.39 fold enrichment (6-mer frequency, TF over GST control)"
8,ACTAAA,"1.28 fold enrichment (6-mer frequency, TF over GST control)"
9,ATATCC,"2.64 fold enrichment (6-mer frequency, TF over GST control)"
10,AATCTC,"1.26 fold enrichment (6-mer frequency, TF over GST control)"
11,TACCCG,"1.5 fold enrichment (6-mer frequency, TF over GST control)"
12,CCTGTT,"1.73 fold enrichment (6-mer frequency, TF over GST control)"
13,TTTTCC,"2.08 fold enrichment (6-mer frequency, TF over GST control)"
14,AAAACT,"1.19 fold enrichment (6-mer frequency, TF over GST control)"
15,TAATAC,"1.12 fold enrichment (6-mer frequency, TF over GST control)"
16,GACTTC,"2.64 fold enrichment (6-mer frequency, TF over GST control)"
17,ATGGCA,"1.28 fold enrichment (6-mer frequency, TF over GST control)"
18,TCCGAC,"1.55 fold enrichment (6-mer frequency, TF over GST control)"
19,TTACAG,"1.19 fold enrichment (6-mer frequency, TF over GST control)"
20,AATTTC,"1.94 fold enrichment (6-mer frequency, TF over GST control)"

row,Sequence,binding signal
1,ACCAAT,"1.34 fold enrichment (6-mer frequency, TF over GST control)"
2,TAACAC,"1.19 fold enrichment (6-mer frequency, TF over GST control)"
3,TTAGGG,"1.08 fold enrichment (6-mer frequency, TF over GST control)"
4,CTACAC,"1.36 fold enrichment (6-mer frequency, TF over GST control)"
5,CTAGCT,"1.32 fold enrichment (6-mer frequency, TF over GST control)"
6,ATCCAT,"1.09 fold enrichment (6-mer frequency, TF over GST control)"
7,TAGTAC,"1.22 fold enrichment (6-mer frequency, TF over GST control)"
8,TTTGAA,"1.23 fold enrichment (6-mer frequency, TF over GST control)"
9,AACCTA,"1.1 fold enrichment (6-mer frequency, TF over GST control)"
10,GATGTT,"1.3 fold enrichment (6-mer frequency, TF over GST control)"
11,CCTTAG,"1.23 fold enrichment (6-mer frequency, TF over GST control)"
12,CGCGCT,"1.15 fold enrichment (6-mer frequency, TF over GST control)"
13,CATCTA,"1.15 fold enrichment (6-mer frequency, TF over GST control)"
14,TCTATT,"1.29 fold enrichment (6-mer frequency, TF over GST control)"
15,CTATTT,"1.9 fold enrichment (6-mer frequency, TF over GST control)"
16,TTCAGG,"1.11 fold enrichment (6-mer frequency, TF over GST control)"
17,GCTATA,"1.14 fold enrichment (6-mer frequency, TF over GST control)"
18,CTCATT,"1.45 fold enrichment (6-mer frequency, TF over GST control)"
19,CAATTT,"1.32 fold enrichment (6-mer frequency, TF over GST control)"
